Laboratory results: PubChem BioAssay (NCATS)
Where “and” joins values, the source holds several entries; their conditions need not be identical. Equal entries are not always repeated. Records with an inconclusive call do not appear. A number with no mark means an inactive call. Calls of active or inactive are those of the source. Unless noted, calls come from the whole dose curve; as a rule, active = well fitted curve in the direction sought with a large enough effect; inconclusive = small, poorly fitted or top-dose-only effect, or another doubt; inactive = no such curve, though single readings can be large; an effect the other way counts as inactive or inconclusive.

Tests used:
[1] = Cell Proliferation Assay against the TMD8 Cell Line (Caspase readout at 8 hrs) (AID 651713); note: potency is the fitted concentration of half-maximal effect
Summary of the method: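 Seed log-phase TMD8 cells, add compound by pin tool, incubate 8 h at 37C under 5% CO2, equilibrate to room temperature, add Caspase-Glo, wait 15 min, read luminescence; percent activity uses DMSO and 9.2 uM bortezomib controls.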

[2] = qHTS assay for small molecule agonists of the antioxidant response element (ARE) signaling pathway (AID 651741; active = well fitted activation curve with a large enough effect in the signal ratio; the % refers to the signal ratio; note: potency is the fitted concentration of half-maximal effect; for activation: % of control where 0% means no effect)
Summary of the method: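 Quantitative HTS in HepG2 cells stably expressing an ARE-beta-lactamase reporter; 16 h compound exposure at 37 C, followed by 2 h room-temperature incubation with LiveBLAzer B/G FRET substrate and fluorescence measurement.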

[3] = qHTS assay for small molecule activators of the nuclear factor-kappa B (NF-kB) signaling pathway (AID 651749; active = well fitted activation curve with a large enough effect in the signal ratio; the % refers to the signal ratio; note: series mostly up to about 77 µM; % of control where 0% means no effect); settings: NF-kB-bla ME-180 cells, beta-lactamase FRET ratio, 16 h; active compounds read high
Summary of the method: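 Readout: beta-lactamase reporter driven by an NF-kB response element, detected fluorescently as loss of FRET. Cells were the ME-180 line, treated 16 hr at 37C with pin-transferred compound.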

[4] = qHTS assay for small molecule disruptors of the mitochondrial membrane potential - 1 hr assay (AID 651754; calls by dose curve; note: nearly all actives have a fitted effect of over 35% in size; note: potency is the fitted concentration of half-maximal effect)
Summary of the method: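 HepG2, 2,000 cells/well, overnight attachment; cpd or DMSO 1 hr, 37C/5% CO2; Mito-MPS dye 30 min, 37C; fluorescence monomer (490/535) and aggregate (540/590).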

[5] = qHTS assay for small molecule disruptors of the mitochondrial membrane potential - 5 hr assay (AID 651755; calls by dose curve; note: nearly all actives have a fitted effect of over 40% in size; note: potency is the fitted concentration of half-maximal effect)
Summary of the method: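 HepG2, 2,000 cells/well, overnight attach; cpd or DMSO 5 hr, 37C/5% CO2; Mito-MPS 30 min 37C; fluor 490/535 + 540/590 nm.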

[6] = biological target: Tumor necrosis factor (Homo sapiens) (UniProt P01375); assay: qHTS assay to identify small molecules that stimulate Tumor Necrosis Factor-alpha (TNF-alpha) secretion (AID 651757; active = well fitted curve in the direction sought with a large enough effect in the signal ratio; the % refers to the signal ratio; note: 0% is about no effect)
Summary of the method: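 Read-out is HTRF, a TR-FRET sandwich of cryptate- and XL665-labeled anti-TNF-alpha antibodies detecting cytokine secreted by THP-1 cells. Cells had been incubated with test compounds at 37 C for 17 hrs beforehand.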

[7] = qHTS assay for environmental chemicals that activate the Aryl hydrocarbon Receptor (AhR) signaling pathway (AID 651777); settings: 1A2-DRE human hepatoma cells, luciferase, 24 h; activation: active compounds read high; note: nearly all actives have a fitted effect of over 15% in size; note: potency is the fitted concentration of half-maximal effect; for activation: % of control where 0% means no effect
Summary of the method: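 Human hepatoma 1A2-DRE cells stably carrying a DRE/CYP1A2 promoter–luciferase reporter, 1,200 cells/well, exposed to compound 24 hr at 37 C. Luciferase read by One-Glo luminescence after 30 min at room temperature; increased signal marks AhR activation.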

[8] = qHTS assay for small molecule activators of the p53 signaling pathway (AID 651743; active = well fitted activation curve with a large enough effect in the signal ratio, not every such curve was filed as active; the % refers to the signal ratio; note: potency is the fitted concentration of half-maximal effect; for activation: series mostly up to about 92 µM; % of control where 0% means no effect); settings: HCT-116 p53RE-bla, beta-lactamase FRET ratio, 16 h; activation: active compounds read high
Summary of the method: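 Read-out is fluorescence intensity from the LiveBLAzer B/G FRET substrate, added for 2 hours at room temperature after HCT-116 p53RE-bla cells had been incubated with compounds for 16 hours at 37 C.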

[9] = Cell Proliferation Assay against the TMD8 Cell Line (Caspase readout at 16 hrs) (AID 651712); note: potency is the fitted concentration of half-maximal effect
Summary of the method: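 Apoptotic response of TMD8 cells was judged from caspase 3/7 activation following a 16 hour compound incubation at 37 °C. Luminescent signal was converted to percent activity, with DMSO set as 0% and 9.2 uM final bortezomib as 100%.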

[10] = qHTS assay to identify small molecules that stimulate interleukin-8 (IL-8) secretion (AID 651758; active = well fitted activation curve with a large enough effect in the signal ratio; the % refers to the signal ratio; note: 0% is about no effect)
Summary of the method: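 Secreted IL-8 measured by TR-FRET sandwich (cryptate and XL665 antibodies) from THP-1 cells exposed to compound overnight (16 hrs, 37 C).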

Tumor necrosis factor (Homo sapiens), sequence (P01375 whole entry, looked up): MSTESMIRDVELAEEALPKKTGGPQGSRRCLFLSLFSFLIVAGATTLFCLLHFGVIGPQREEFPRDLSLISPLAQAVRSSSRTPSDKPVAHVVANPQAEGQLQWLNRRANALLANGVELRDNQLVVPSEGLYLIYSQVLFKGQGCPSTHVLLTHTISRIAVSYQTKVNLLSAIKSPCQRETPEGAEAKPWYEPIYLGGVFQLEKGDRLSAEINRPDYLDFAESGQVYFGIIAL

Cc1ccc(-c2cc(C(F)(F)F)nn2-c2ccc(S(N)(=O)=O)cc2)cc1
Potency [1]: 54 µM (active)
Potency [2]: 66.8 µM (active)
activation [3]: -1.1%
Potency [4]: 42.2 µM (active)
Potency [5]: 42.2 µM (active)
outcome [6]: inactive
activation [7]: -1.91%

NS(=O)(=O)c1cc2c(cc1Cl)NCNS2(=O)=O
Potency [2]: inactive
activation [8]: -0.393% and 4.88%
outcome [6]: inactive
activation [7]: 0.0029% and 2.21%

COc1ccc2c(c1)c(CC(=O)O)c(C)n2C(=O)c1ccc(Cl)cc1
activation [8]: -7.78% and -10.3%
outcome [6]: inactive
activation [7]: 0.534% and -1.07%

C[C@](N)(Cc1ccc(O)c(O)c1)C(=O)O
activation [8]: -5.22%
activation [3]: 0.934%
activation [7]: -1.04%

CC(C)NCC(O)c1ccc(O)c(O)c1 (stereo unspecified)
Potency [4]: inactive
Potency [5]: inactive
outcome [6]: inactive
activation [7]: 0.956% and 0.375%

CN(C)C(=N)N=C(N)N
Potency [9]: inactive
Potency [1]: inactive

CCC1(c2ccccc2)C(=O)NCNC1=O
Potency [2]: inactive
activation [8]: -3.22% and -3.23%
activation [3]: 0.499% and -0.837%
outcome [6]: inactive
activation [7]: -1.18% and 8.62%

N[C@@H](Cc1c[nH]c2ccc(O)cc12)C(=O)O
activation [3]: 0.166%
Potency [5]: inactive

CN(C)CCOC(c1ccccc1)c1ccccc1
activation [7]: 0.827%

Cn1c(=O)c2[nH]cnc2n(C)c1=O
Potency [2]: inactive
activation [8]: 0.514%
activation [3]: 0.41%
outcome [6]: inactive
activation [7]: 3.65%

Cc1cn([C@H]2C[C@H](N=[N+]=[N-])[C@@H](CO)O2)c(=O)[nH]c1=O
activation [8]: 7.41% and -3.71%
activation [3]: 0.977% and -0.0662%
outcome [6]: inactive
activation [7]: -0.858% and 1.65%

CC[C@@]1(O)C(=O)OCc2c1cc1n(c2=O)Cc2cc3c(CN(C)C)c(O)ccc3nc2-1
Potency [9]: 0.0074 µM (active)
Potency [1]: 1.48 µM (active)

O=C(c1ccc(OCCN2CCCCC2)cc1)c1c(-c2ccc(O)cc2)sc2cc(O)ccc12
activation [7]: -4.31%

CC(C)C(=O)Nc1ccc([N+](=O)[O-])c(C(F)(F)F)c1
outcome [6]: inactive
activation [7]: 3.62% and 3.92%

COc1cc2c(c(OC)c1OC)-c1ccc(OC)c(=O)cc1[C@@H](NC(C)=O)CC2
activation [3]: 2.95% and 1.58% and 1.39%
Potency [4]: inactive
Potency [5]: inactive
outcome [6]: inactive
activation [7]: -0.775% and -1.98% and -0.55%

COc1ccc(CCN(C)CCCC(C#N)(c2ccc(OC)c(OC)c2)C(C)C)cc1OC (stereo unspecified)
activation [8]: -2.6%
outcome [6]: inactive

CC(C)Cc1ccc(C(C)C(=O)O)cc1 (stereo unspecified)
Potency [2]: inactive
activation [8]: -2.52%
activation [3]: -1.23%
activation [7]: -1.21%

O=C(Nc1ccc([N+](=O)[O-])cc1Cl)c1cc(Cl)ccc1O
Potency [2]: 3.06 µM (active)
Potency [8]: 0.891 µM (active)
activation [3]: -2.6%
Potency [7]: 1.41 µM (active)

CCOC(=O)C(C)(C)Oc1ccc(Cl)cc1
Potency [2]: inactive
activation [8]: 3.33%
activation [3]: -3.61%
activation [7]: 0.305%

Clc1ccc(C(c2ccccc2Cl)C(Cl)Cl)cc1 (stereo unspecified)
Potency [2]: 66.8 µM (active)
activation [3]: 2.3%
Potency [4]: 29.8 µM (active)
Potency [5]: 37.6 µM (active)
outcome [6]: inactive
activation [7]: 2.12% and 0.378%

Cn1cnc2c1c(=O)[nH]c(=O)n2C
Potency [2]: inactive
activation [3]: -2.65%
activation [7]: 2.86%

COc1ccc2[nH]cc(CCNC(C)=O)c2c1
Potency [2]: inactive
activation [8]: -4% and -3.68% and -2.3%
activation [3]: -0.27% and 0.655% and 0.179%
outcome [10]: inactive
activation [7]: 0.634% and 1.82% and 3.42%

O=c1c(-c2ccc(O)cc2)coc2cc(O)cc(O)c12
Potency [2]: 9.69 µM (active) and 13.3 µM (active)
activation [8]: 12.7% and 14.1%
activation [3]: 3.3% and 4.88%
Potency [4]: 5.96 µM (active)
Potency [5]: 7.5 µM (active)
outcome [10]: inactive
Potency [7]: 12.6 µM (active)

O=c1[nH]cc(F)c(=O)[nH]1
outcome [6]: inactive
activation [7]: -0.168%

NCCS(=O)(=O)O
activation [8]: -1.87%
Potency [4]: inactive
Potency [5]: inactive
outcome [6]: inactive
activation [7]: -0.375%

Cn1c(=O)c2c(ncn2C)n(C)c1=O
Potency [2]: inactive
activation [8]: -3.61% and -3.49%
outcome [6]: inactive
activation [7]: -0.0272% and 0.654%

CC(COc1ccccc1)N(CCCl)Cc1ccccc1 (stereo unspecified)
outcome [6]: inactive

Cc1cn([C@H]2C=C[C@@H](CO)O2)c(=O)[nH]c1=O
Potency [2]: inactive
outcome [6]: inactive
activation [7]: 0.0815% and -0.191% and -0.434%

Nc1ccn([C@H]2CC[C@@H](CO)O2)c(=O)n1
Potency [2]: inactive
activation [8]: -0.413% and 2.91%
activation [3]: -0.557% and 0.274%
outcome [6]: inactive

CN(Cc1cnc2nc(N)nc(N)c2n1)c1ccc(C(=O)N[C@@H](CCC(=O)O)C(=O)O)cc1
Potency [2]: 0.154 µM (active)

CC(C)(Oc1ccc(C2CC2(Cl)Cl)cc1)C(=O)O (stereo unspecified)
activation [8]: -1.02%
activation [3]: 1.65%

CC#C[C@]1(O)CC[C@H]2[C@@H]3CCC4=CC(=O)CCC4=C3[C@@H](c3ccc(N(C)C)cc3)C[C@@]21C
Potency [2]: 21.7 µM (active)
activation [3]: 4.11%
activation [7]: 14.1%

Nc1c2c(nc3ccccc13)CCCC2
activation [8]: 1%
activation [7]: 11.6%

O=C(CCCN1CCC(O)(c2ccc(Cl)cc2)CC1)c1ccc(F)cc1
activation [8]: 0.976%
activation [7]: -0.128%

Cn1ccc2cc3c(cc21)CCN3C(=O)Nc1cccnc1
Potency [9]: inactive
Potency [1]: inactive
